The record followed here is PubChem BioAssay AID1220 (Sanford-Burnham Center for Chemical Genomics, 2008).

The whole screen tested about 190,000 compounds, of which about 1,300 (0.68%) were called active. Rule as the data show it: active = inhibition above about 50%; inactive = the rest. For the sample, actives were picked, then their nearest neighbours and some compounds at random.

The target in the assay is Mannose-6-phosphate isomerase (Homo sapiens) (UniProt P34949). The experiment in a line: human PMI inhibitors, high substrate, primary screen, biochemical, fluorescence intensity, high mannose 6-phosphate (AID 1220). The following applies: recombinant PMI enzyme, coupled fluorescence intensity; at 20 µM; hits give high values.
Mannose-6-phosphate isomerase (Homo sapiens), sequence (P34949 whole entry, looked up): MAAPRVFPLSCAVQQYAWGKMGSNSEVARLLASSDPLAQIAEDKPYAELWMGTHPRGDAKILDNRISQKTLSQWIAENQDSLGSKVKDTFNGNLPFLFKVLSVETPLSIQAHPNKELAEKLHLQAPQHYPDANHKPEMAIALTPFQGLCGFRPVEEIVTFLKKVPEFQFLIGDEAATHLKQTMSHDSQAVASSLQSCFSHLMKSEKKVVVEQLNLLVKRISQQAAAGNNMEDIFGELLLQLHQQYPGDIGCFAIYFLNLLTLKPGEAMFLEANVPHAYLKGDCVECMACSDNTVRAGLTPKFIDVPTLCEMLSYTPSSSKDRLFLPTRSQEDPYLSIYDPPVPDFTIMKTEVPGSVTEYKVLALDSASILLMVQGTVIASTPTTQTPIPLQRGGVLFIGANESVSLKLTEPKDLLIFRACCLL
As a reminder, the inhibition is the drop in the measured response relative to a control, in per cent. In the case of `CCOC(=O)Cc1csc(SCn2nnc3ccccc3c2=O)n1`, the inhibition was -0.1% (inactive).
Consider `Cc1ccc(-c2nc(SCC(=O)Nc3cc(S(=O)(=O)N4CCCCC4)ccc3Cl)n[nH]2)cc1`, for which the inhibition was 10.9% (inactive).
The same measure for `CC1Oc2ccccc2N(CC(=O)NCc2cccs2)C1=O` (configuration not stated): 5.4% (inactive).
As for `COC(=O)c1ccc(-c2sc3nc(N4CCOCC4)c4c(c3c2N)CCCC4)o1`, the figure is 20.1% (inactive); as for `Cc1cc(F)ccc1N1CCC(N2CCN(CCC(C)C)C(CCO)C2)CC1` (configuration not stated), 4.2% (inactive).
The same measure for `CCOC(=O)N1CCN(Cc2ccccc2Cl)CC1`: 4.6% (inactive).
In the case of `COc1cc(C(=O)ON=C2C=C(C)C(=O)C(C)=C2)cc(OC)c1OC`, the inhibition is 59.8% (active).
Regarding `Oc1ccc(C=Nc2ccc(N3CCOCC3)cc2)c(O)c1`, the inhibition was 13.7% (inactive).
`COc1ccc2c(c1)C(C1C(=O)CCCC1=O)c1ccccc1O2` (configuration not stated): the inhibition is 2.9% (inactive).
For the compound `Cc1ccnc(N=Cc2c(O)ccc3oc4c(c23)CCCC4)c1`, the inhibition is 51.1% (active).
Consider `O=C(NC(c1ccc(Cl)cc1)c1c(O)ccc2ccccc12)c1ccccc1` (configuration not stated), for which the inhibition is 27.6% (inactive).
Consider `COc1ccc(C2C(C(=O)c3ccc(C)o3)=C(O)C(=O)N2c2cc(C)on2)cc1OC` (configuration not stated), for which the inhibition is -22.3% (inactive).
Regarding `Cc1nc2ccccc2c(=O)n1/N=C/c1c(O)ccc2ccccc12`, the inhibition is 17.6% (inactive).
As for `Oc1ccc(Cl)cc1N=Cc1sc2ccccc2c1Cl`, the figure is 55.5% (active); as for `COc1cc(/C=C(/C#N)c2nc3ccccc3c(=O)[nH]2)ccc1O`, 13.6% (inactive).
On to `O=C(CN1C(=O)S/C(=C\c2ccc(O)cc2)C1=O)c1ccccc1`, for which the inhibition is 12.5% (inactive).
`CCCC(=O)NC(c1ccc(OC)c(OC)c1)c1cc(Cl)c2cccnc2c1O` (configuration not stated): the inhibition was 48.4% (inactive).
With `CCOC(=O)N1CCN(S(=O)(=O)c2ccc(C(=O)NNc3nc4c(C)cccc4s3)cc2)CC1`, the inhibition was 1.7% (inactive).
As for `COc1ccc(S(=O)(=O)N(CC(C)C)CC(C)C)c2cccnc12`, the inhibition was 10.4% (inactive).
Consider `Cc1cc(N2CCN(C)CC2)nc2ccc(NC(=S)NCCCN3CCc4ccccc4C3)cc12`, for which the inhibition is 58.5% (active).
Consider `CCOC(=O)c1c(-c2ccco2)csc1N`, for which the inhibition is 57.9% (active).
Consider `O=[N+]([O-])c1ccc2cn(-c3ccccc3)nc2c1`, for which the inhibition is -4.3% (inactive).
On to `COC(=O)c1[nH]c2ccccc2c1NC(=O)CNC1CCCCC1`, for which the inhibition is 11.8% (inactive).
The same measure for `COc1ccc(NC(=S)Nc2ccc3nc(C)c(C)nc3c2)cc1`: 54.2% (active).
On to `O=C(CSc1n[nH]c(-c2cccs2)n1)NCc1cccs1`, for which the inhibition is 0.2% (inactive).
As for `O=C(CSCc1ccccc1)N1CCN(Cc2ccc3c(c2)OCO3)CC1`, the figure is 9.8% (inactive); as for `Cc1cc(N2CCN(C)CC2)nc2ccc(NC(=S)N3CCCCCC3)cc12`, 24.8% (inactive); as for `Cn1c2ccccc2c2ncn(CCC3=CCCCC3)c(=O)c21`, 9.7% (inactive).
On to `CC(C)c1ccc(CN(C)CC(O)c2ccccc2)cc1` (configuration not stated), for which the inhibition is -2.2% (inactive).
Take `Cc1cc(NC(=O)COC(=O)c2ccco2)no1`: the inhibition is -0.8% (inactive).
As for `O=C(CCc1ccc(S(=O)(=O)N2CCOCC2)cc1)N/N=C/c1ccc(F)cc1F`, the figure is 10.5% (inactive).
As for `O=S(=O)(c1ccc(NC(=S)Nc2ccc3c(c2)OCO3)cc1)N1CCOCC1`, the figure is 52.2% (active); as for `Oc1ccc(/C=N/NC(=S)Nc2cccnc2)cc1O`, 6.3% (inactive).
As for `Clc1ccc(-c2cn3cc(Br)ccc3n2)cc1Cl`, the figure is -15.2% (inactive).
For the compound `CC(Sc1cccc[n+]1[O-])C(=O)Nc1ccc(Oc2ccccc2)cc1` (configuration not stated), the inhibition is 0% (inactive).
Regarding `CCOC(=O)C1C(c2ccccc2)N(C)OC1(O)C(F)(F)F` (configuration not stated), the inhibition is 6.7% (inactive).
As to `Clc1cccc(-c2ccc(C=Nc3ccc(N4CCOCC4)cc3)o2)c1Cl`, the inhibition is 63.9% (active).
The same measure for `CCn1c(Cc2ccccc2)nnc1SCC(=O)NC(C)(C)C`: 52.9% (active).
For `CC1(C)Oc2ccc3ccc(=O)oc3c2/C(=C/Nc2ccc(O)cc2)C1=O`, the inhibition is 14.8% (inactive).
For `CC(C)N(C(=O)Cn1cc(SCC(N)=O)c2ccccc21)C(C)C`, the inhibition is -4.4% (inactive).
With `Cc1ccc(CN(Cc2cc3cc4c(cc3[nH]c2=O)OCCO4)Cc2nnnn2Cc2ccco2)cc1`, the inhibition was 17.2% (inactive).
`CCn1c(SCC(=O)Nc2cc(OC)c(OC)c(OC)c2)nnc1-c1cccs1`: the inhibition is 0.1% (inactive).
As for `CC(=O)NC(c1ccc(C)cc1)c1cc([N+](=O)[O-])c2cccnc2c1O` (configuration not stated), the figure is 64.9% (active); as for `COc1ccc2nc(N3CCCC3)c(C#N)cc2c1`, -5.8% (inactive); as for `CCC1CCCCN1CCNC(=O)C1CCN(S(=O)(=O)c2c(C)noc2C)CC1` (configuration not stated), 1.5% (inactive).
As for `CCN(CC)c1cc(C)c2cc(NC(=O)c3cccs3)ccc2n1`, the inhibition was 10.3% (inactive).
The same measure for `COc1cc(N)cc(NC(=O)c2ccncc2)c1`: 50.4% (active); for `Cc1cc2cc(CCNC(=O)c3cccc([N+](=O)[O-])c3)c(=O)[nH]c2cc1C`: -2.2% (inactive).
On to `c1ccc(COCCN2CCN(CCOCc3ccccc3)CC2)cc1`, for which the inhibition was 3.2% (inactive).
On to `O=C(NCc1ccccc1)Nc1cccn(Cc2c(F)cccc2Cl)c1=O`, for which the inhibition is 53.7% (active).
With `O=C(Nc1ccccc1)c1cc2c(=O)c3ccccc3oc2nc1C(F)(F)F`, the inhibition was 4.4% (inactive).
In the case of `COc1cccc(NC(=S)N(Cc2ccc(Cl)cc2)Cc2ccc(C(=O)O)cc2)c1`, the inhibition was -30.6% (inactive).
The same measure for `O=C(Nc1ccccc1)C1=C[C@@H](c2ccccc2)C[C@@H](OCc2ccc(CO)cc2)O1`: 15.7% (inactive); for `N#C/C(=C/c1ccc(N2CCOCC2)o1)c1ccc(Cl)cc1`: 42.5% (inactive); for `Cc1cccc(NC(c2ccc(O)cc2)c2ccc3ccc(C)nc3c2O)n1` (configuration not stated): 8.7% (inactive).
Regarding `CCn1c(C)c(C(C)=O)c(N2CCN(c3ccccc3)CC2)nc1=S`, the inhibition is -20.8% (inactive).
As for `Cn1c(=O)c2c(nc(SCC(=O)Nc3ccccc3)n2C)n(C)c1=O`, the figure is 6.1% (inactive); as for `O=C(Nc1cccc2nsnc12)c1ccc(-c2ccc(Br)cc2)o1`, 50.3% (active); as for `COc1ccc(CNc2oc(Cc3cccc4ccccc34)nc2C#N)cc1`, 9.4% (inactive).
The same measure for `CCOc1ccc(Br)cc1/C=N/O`: 16.4% (inactive); for `CCc1ccccc1NC(=O)c1onc(C)c1Cl`: -3.2% (inactive); for `CCCCc1nnc(NC(=O)CSc2nc(=O)cc(N)n2-c2ccccc2)s1`: 0.8% (inactive).
